# Assay results published in PubChem BioAssay (NCI).
# Compounds without any hit were thinned out: in the full panel of roughly 83,000, 20% have a hit.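 A percent growth of 40 corresponds to 60% growth inhibition; 0 means no net growth; -100 means all cells died. Active threshold: below 10.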 Values without a mark were called inactive. Calls of active or inactive are those of the source.
# Assays:
# Assay in all cases: NCI-60 one-dose screen, 48 h (100 = growth as untreated, 0 = no growth, -100 = all killed)
# Settings in all cases: 10 µM unless noted
# HCT-15 colon = tested on: HCT-15 colon
# HT29 colon = tested on: HT29 colon
# SNB-75 CNS = tested on: SNB-75 CNS
# SNB-19 CNS = tested on: SNB-19 CNS
# U251 CNS = tested on: U251 CNS
# PC-3 prostate = tested on: PC-3 prostate
# SK-MEL-5 melanoma = tested on: SK-MEL-5 melanoma
# UACC-62 melanoma = tested on: UACC-62 melanoma
# LOX IMVI melanoma = tested on: LOX IMVI melanoma
# SK-MEL-28 melanoma = tested on: SK-MEL-28 melanoma
# SK-MEL-2 melanoma = tested on: SK-MEL-2 melanoma
# EKVX NSCLC = tested on: EKVX NSCLC
# SN12C renal = tested on: SN12C renal
# UO-31 renal = tested on: UO-31 renal
# TK-10 renal = tested on: TK-10 renal
# ACHN renal = tested on: ACHN renal
# CAKI-1 renal = tested on: CAKI-1 renal
# A498 renal = tested on: A498 renal
# CCRF-CEM leukemia = tested on: CCRF-CEM leukemia
# MOLT-4 leukemia = tested on: MOLT-4 leukemia
SMILES,growth (HCT-15 colon),growth (HT29 colon),growth (SNB-75 CNS),growth (SNB-19 CNS),growth (U251 CNS),growth (PC-3 prostate),growth (SK-MEL-5 melanoma),growth (UACC-62 melanoma),growth (LOX IMVI melanoma),growth (SK-MEL-28 melanoma),growth (SK-MEL-2 melanoma),growth (EKVX NSCLC),growth (SN12C renal),growth (UO-31 renal),growth (TK-10 renal),growth (ACHN renal),growth (CAKI-1 renal),growth (A498 renal),growth (CCRF-CEM leukemia),growth (MOLT-4 leukemia)
COc1ccc(C2CC(c3ccc(Nc4nc(NCCO)nc(N5CCOCC5)n4)cc3)=Nc3c(N)nc(N)nc3N2)cc1 (stereo not given),100%,102%,86.4%,102%,95.5%,105%,96.2%,104%,103%,108%,107%,107%,96.9%,93.7%,115%,102%,94.3%,87.9%,105%,102%
COc1ccc2[nH]cc(/C=N/Nc3nc4ccccc4s3)c2c1,22.9%,59.9%,66.5%,80%,55.7%,33.2%,83.7%,73.1%,30.7%,83.1%,80.5%,50%,69.6%,37.4%,103%,63.9%,41.3%,63.4%,47.3%,35.9%
NS(=O)(=O)c1ccc(Nc2nc(SCc3ccccc3)nc3ccccc23)cc1,39.1%,41%,70.5%,78.2%,60.1%,54.1%,49.8%,70%,52.3%,91.6%,92.4%,77.7%,65.1%,46.9%,81.5%,62%,49.1%,48.5%,41.8%,43.9%
COc1ccc([C@@H]2[C@@H](O)C(=O)N2c2cc(OC)c(OC)c(OC)c2)cc1F,7.95% (active),-31.9% (active),17.6%,24.7%,12.2%,20.9%,-34% (active),33.4%,-4.8% (active),68.6%,-5.37% (active),41.8%,28.7%,30.1%,86.3%,28.4%,30.3%,-29.5% (active),18.5%,15.8%
COc1cc(OC)c(/C=C/S(=O)(=O)Cc2ccc(OC)c(NC(=O)CCC(=O)NO)c2)c(OC)c1,8.57% (active),3.2% (active),31.6%,23%,14.6%,28.7%,-31.6% (active),13.8%,10.4%,60%,46.6%,36.1%,22.7%,34.1%,64.4%,28.1%,25.3%,-20.8% (active),11.5%,17.2%
CC(C)c1ccc(NCc2cn(-c3ccc(C(=O)O)cc3)nc2-c2cc(C(F)(F)F)cc(C(F)(F)F)c2)cc1,73.7%,80.9%,89%,83.8%,86.2%,70.4%,96%,81.9%,91.9%,93.3%,91.8%,79.2%,85.9%,78.6%,118%,92.6%,63.7%,90%,74.8%,71.6%
COc1cc(Cn2cc3c(c2)-c2onc(CN4CCCC4)c2CC3)cc(OC)c1OC,94.7%,105%,104%,90.6%,96.8%,92.5%,79.8%,81.2%,97.6%,95.2%,101%,75.9%,96.7%,78.1%,111%,97.5%,91.7%,94.4%,89%,91.8%
